Pf growth 96h – Primary qHTS for delayed death inhibitors of the malarial parasite plastid, 96 hour incubation; P. falciparum luciferase reporter growth, 96 h; Potency, µM (series often up to 28.7 µM), inactives show at the highest dose activity change, negative = inhibition, most hits filed as inhibitors; hit rate 6.9% among 320,000; AID 504834, 2011; further: on the % scale 0 is the no-effect control and ±100 the full control effect
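96 h incubation, 37 C, 5% CO2, of luciferase-reporter P. falciparum-infected RBCs (2% hematocrit, 0.05% parasitemia final) with test compounds; endpoint luminescence.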
Pf growth 48h – Primary qHTS for delayed death inhibitors of the malarial parasite plastid, 48 hour incubation. P. falciparum luciferase growth in erythrocytes, 48 h. Potency, µM (doses to about 28.7 µM), without a hit: at the highest dose activity change, negative = inhibition, most hits filed as inhibitors. hit rate 5.9% among 310,000; further: on the % scale 0 is the no-effect control and ±100 the full control effect
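Erythrocytes infected with P. falciparum carrying an integrated firefly luciferase reporter (2% hematocrit, 0.1% parasitemia final) were exposed to compounds in RPMI 1640 with 0.5% Albumax at 37 C, 5% CO2. Growth inhibition was scored as reduced luminescence.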
AMA1-RON2 inh – qHTS for Inhibitors of AMA1-RON; Towards Development of Antimalarial Drug Lead: Primary Screen; AID 720542, 2013; AlphaScreen AMA1-biotinylated RON2 peptide binding; hit rate 0.2% among 360,000; Plasmodium falciparum AMA1 (3D7) - RON2 peptide interaction; Potency, µM (doses to about 58.2 µM), for inactives: top-dose activity change, negative = inhibition, most hits filed as inhibitors;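 further: 0% = vehicle wells and -100% = peptide control; nearly all actives have a fitted effect of over 45% in size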
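AMA1 (3D7) with his tag at 25 nM final met compounds first, then biotinylated RON2 peptide at 25 nM; detection used donor plus acceptor beads, 10 µg/mL apiece, read by AlphaScreen after 30 min at room temperature.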
SARS PLP yeast – qHTS of Yeast-based Assay for SARS-CoV PLP | Potency, µM (doses to about 32.9 µM), for the others: top-dose activity, positive = growth rescue, usual class: activators | S. cerevisiae expressing SARS-CoV PLpro, growth rescue | hit rate 0.19% among 330,000 | AID 485353, 2010; calls by dose curve; further: 0% is about no effect; nearly all actives have a fitted effect of over 55% in size
An asterisk follows results filed as active; u = inconclusive; x = no result given; [ ] = another dose, or the depositor's remark. Most compounds without a hit are left out; they make up all but 9.4% or so of the library. Unless noted, the call rests on the fitted dose curve; in most records, active means well fitted curve in the direction sought with a large enough effect; inconclusive means small, poorly fitted or top-dose-only effect, or another doubt; inactive means no such curve, though single readings can be large; an effect the other way counts as inactive or inconclusive. Potency means the concentration at half of the fitted maximal effect.

SMILES	Pf growth 96h	Pf growth 48h	AMA1-RON2 inh	SARS PLP yeast
Cc1cc(C(C)(C)C)oc1C(=O)N(CC(=O)NC1CCCC1)c1cccc(C(F)(F)F)c1	11.7µM*	9.28µM*	-9.0%	-8.9%
CCOC(=O)c1c(Nc2ccc(Cl)cc2)sc(/C=C2\C=Nc3ccccc32)c1O	x	4.15µM*	13.2%	5.7%
COC(=O)CN=C1OC(=O)N2C(=O)C3=C4[C@@H](C[C@H]5C(=O)N(c6ccccc6)C(=O)[C@H]5[C@H]4[C@@]12Cc1ccccc1)[C@H]1C(=O)N(c2ccccc2)C(=O)[C@H]1[C@H]3C	u	11.7µM*	11.4%	1.2%
O=C(CSc1ccsc1[N+](=O)[O-])NCc1ccccc1	14.7µM*	123.8%	-13.3%	-1.1%
Cn1c(SCC(=O)N2c3ccccc3CCc3ccccc32)nnc1-c1ccc(O)cc1	-14.6%	11.7µM*	-10.5%	5.4%
Cn1cccc1/C=N/NC(=O)c1sc2cc(Cl)ccc2c1Cl	2.33µM*	6.5%	x	-5.8%
CCOc1cccc(C(=O)Nc2ccccc2C(=O)N2CCOCC2)c1	23.4%	u	1.0%	-4.2%
FC(F)(F)c1ccc2c(c1)n(Cc1ccccc1)c1[n+]2CCCCC1	u	6.57µM*	-2.1%	-0.3%
O=C(Nc1ccc(N2CCOCC2)c(S(=O)(=O)Nc2ccc(Cl)cc2)c1)c1cnccn1	u	u	-5.0%	-0.9%
Cc1cccc(Nc2nnc(SCC(=O)N(C)C3CCS(=O)(=O)C3)s2)c1C (centres undefined)	2.94µM*	u	-5.6%	14.0%
FC(F)(F)c1ccc(C2[C@H]3CN(CC4CCCCC4)[C@H](c4ccccc4)C34CC2(c2cccnc2)C4)cc1 (some centres undefined)	3.29µM*	3.29µM*	-17.1%	-1.9%
COc1cc(-c2noc(C)c2C(=O)NCCCn2ccnc2)cc(OC)c1OC	x	x	-2.9%	-7.8%
COc1cc(C(C)=O)ccc1OCC(=O)Nc1ccccc1N1CCCC1	10.4µM*	-23.5%	-25.5%	-6.8%
CN(C)S(=O)(=O)N1CCN(S(=O)(=O)c2ccccc2)CC1	u	-3.6%	-29.2%	0.3%
CC(C)C[C@H](NC(=O)c1nc[nH]c1C(=O)NC1CCN(C(=O)OC(C)(C)C)CC1)C(=O)OCc1ccccc1	11.7µM*	u	121.8%	-0.6%
Cc1cc(C)cc(N=c2c([N+](=O)[O-])nn(-c3cccc(Cl)c3)n2O)c1	3.7µM*	x	-29.4%	-4.7%
CCOC(=O)c1cc(NC(=O)C2C3CCC(O3)C2C(=O)O)cc(C(=O)OCC)c1 (centres undefined)	u	u	4.4%	3.8%
Cc1cccc(NC(=O)CCC(=O)N/N=C/c2ccco2)c1C	19.9%	2.6%	6.8%	-7.7%
CCN1C(=O)[C@@H]2[C@@H](c3ccc(-c4ccc(F)cc4)c(OC)c3)N3CCCC[C@@]3(C(=O)OC)[C@@H]2C1=O	7.38µM*	10.4µM*	-12.0%	-8.2%
Cc1ccc(CN=c2c([N+](=O)[O-])nn(-c3ccc(Cl)cc3)n2O)cc1	3.29µM*	75.4%	-4.4%	-1.5%
O=C(NCCCc1ccncc1)C1CCC(=O)N(Cc2ccc(Cl)cc2)C1 (centres undefined)	10.4µM*	22.4%	-7.3%	-0.1%
Cc1ccc(S(=O)(=O)N2CCN(C)CC2c2ccccc2)cc1 (centres undefined)	34.8%	16.0%	-3.4%	7.7%
COc1cc(N=c2c([N+](=O)[O-])nn(-c3ccc4c(c3)OCCO4)n2O)cc(OC)c1	u	37.5%	-8.7%	-1.5%
O=c1cc(O)c2sc3nc(-c4ccccc4)cc(C(F)(F)F)c3c2[nH]1	u	u	-3.8%	0.6%
COCC(=O)N1CCC2CC1c1cc(Cl)ccc12 (centres undefined)	x	x	2.2%	x
SMILES	Pf growth 96h	Pf growth 48h	AMA1-RON2 inh	SARS PLP yeast
CCC(C(=O)OCC(=O)N1CCN(S(=O)(=O)c2ccc(C)cc2C)CC1)c1ccccc1 (centres undefined)	9.28µM*	13.1µM*	9.9%[11.6 µM]	-1.2%
Cc1cc(C(=O)N/N=C/c2c(C)nn(-c3ccccc3)c2C)n[nH]1	u	-10.5%	65.7%	0.0%
COc1cc(NC(=O)c2cc([N+](=O)[O-])ccc2NC(=O)CNC2CCCCC2C)cc(OC)c1 (centres undefined)	35.7%	0.415µM*	16.4%	1.4%
CCCCN(C)CCCNC(=O)CCn1nc(-c2ccccc2)ccc1=O	0.117µM*	0.9%	16.2%	0.9%
CCc1nnc(NS(=O)(=O)c2ccc(N/C=C/C(=O)c3ccc(C)cc3)cc2)s1	-11.0%	20.5%	3.4%	16.5%
Nc1ccc(N2CCOCC2)c2nonc12	11.7µM*	0.5%	2.6%	-2.0%
Cc1ccc(NC(=O)c2ccc(S(=O)(=O)N3CCOCC3)cc2)cc1	-17.0%	-18.2%	-12.7%	1.7%
Cc1nnc2sc(SCc3cccc(Cl)c3)nn2c1=O	2.08µM*	5.86µM*	1.9%	0.1%
CCC1=C(OC(=O)N(CC)CC)N2C(=O)OC(=NCc3ccccc3)[C@]2(C)[C@H]2C1=CC[C@H]1C(=O)N(CC)C(=O)[C@H]12	u	11.7µM*	-4.3%	-2.1%
CCOc1cc(CNCCc2ccccc2F)ccc1OC	u	-25.4%	-0.3%	-0.6%
Cc1cccc(Oc2ccc(N)cc2)c1	34.3%	x	-14.0%	12.5%
O=C1c2ccccc2C2(c3cc(C(F)(F)F)cc(C(F)(F)F)c3)NCCN12 (centres undefined)	u	u	-18.5%	-3.2%
Cc1ccc(-c2[nH]c3ccccc3c2C(C[N+](=O)[O-])c2ccco2)cc1 (centres undefined)	x	9.28µM*	-8.5%	-22.3%
O=C(CCC(=O)N1CCSc2ccccc21)NCc1cccc(Br)c1	7.6%	-8.0%	-5.9%	-0.2%
CSCCC(NC(=O)c1ccco1)C(=O)NCC(c1ccccc1)N(C)C (centres undefined)	12.4%	9.3%	91.9%	6.4%
CCCN(CC(=O)Nc1ccccc1C)C(=O)C1CCN(S(=O)(=O)c2ccccc2C(F)(F)F)CC1	u	9.28µM*	2.0%	-6.7%
COC(=O)C1=C(c2ccc3ccccc3c2)C[C@@H]2CC[C@H]1N2C(=O)N1CCC(C)CC1	u	9.28µM*	-2.5%	2.9%
CCCCN(C)CCNC(=S)Nc1ccc2nc(N3CCN(CC)CC3)cc(C)c2c1	u	2.33µM*	2.2%	-0.3%
O=C(N/N=C/c1cccs1)c1cc(-c2ccncc2)nc2ccccc12	u	-11.6%	-11.3%	23.8%
CC(=O)Nc1cccc2c1C(=O)N(c1cccc(OC(C)=O)c1)C2=O	0.0%	6.6%	9.8%	4.7%
CCOc1cc(C(=O)OC(C)C(=O)Nc2ncc(Cl)cc2Cl)ccc1OCC(=O)N1CCOCC1 (centres undefined)	-1.2%	10.3%	-7.2%	0.1%
C[C@@H]1CC[C@H](O)/C=C/C(=O)O[C@H](C)CC[C@H](O)/C=C/C(=O)O1	10.4µM*	u	30.5%	0.9%
Cn1c(/C(C#N)=C/C2CC=CCC2)nc2ccccc21 (centres undefined)	x	u	-3.4%	1.2%
O=C1CC2(CCN(C(=O)C3CC(=O)N(c4ccccc4)C3)CC2)Oc2ccccc21 (centres undefined)	9.28µM*	u	2.7%	-1.3%
COc1cc([C@@H]2c3cc4c(cc3[C@@H](OC)[C@H]3COC(=O)[C@H]23)OCO4)cc(OC)c1O	11.7µM*	10.4µM*	-1.9%	-4.5%
NC(Cc1cc(O)c(O)cc1O)C(=O)O (centres undefined)	14.7%	-0.3%	x	0.6%
COc1ccccc1N1CCN(CCCn2c(=S)[nH]c3ccccc3c2=O)CC1	20.8%	7.38µM*	52.8%	0.0%
Cc1cccc(N=N/C(=C\O)C(=O)c2cccs2)c1	11.7µM*	u	u	-16.9%

Bioassay records from PubChem BioAssay.
